Experimental data from PubChem BioAssay AID1621 (Southern Research Specialized Biocontainment Screening …, 2009).
In all, about 290,000 compounds went through this assay and about 60 (0.02%) were called active. Roughly 1% stayed inconclusive and do not appear here. The rule behind the calls is not given here. Only a sample is shown. Entries with a potency or affinity are not part of this list.

test: West Nile virus antiviral activity, cell-based, CPE readout (AID 1621); conditions: West Nile virus-infected cells, at 10 µM, active compounds read high

CPE inhibition, inactive:
O=C(COc1ccc(S(=O)(=O)N2CCc3ccccc32)cc1Cl)NCc1ccccn1 -0.17%, CCOc1ccc(NC(=O)C(C)O)c(NS(=O)(=O)c2ccc(CCNC(C)=O)cc2)c1 (centres undefined) -0.27%, O=C(CNS(=O)(=O)c1ccccc1)OCC(=O)c1ccc(Br)cc1 -0.68%, CCOC(=O)C1C(=O)CC(C)(O)C(C(=O)OCC)C1c1ccc(NC(C)=O)cc1 (centres undefined) 0%, O=C1CSC(c2cn(-c3ccccc3)nc2-c2ccccc2)N1Cc1ccco1 (centres undefined) -0.03%, O=C(NC1CCS(=O)(=O)C1)c1sc2ccccc2c1Cl (centres undefined) 1.04%, CCCC1CCC(C(=O)Nn2cnc3ccccc3c2=O)CC1 (centres undefined) 0.33%, Cc1[nH]c(=O)c(C#N)c(C)c1CCC(=O)NCc1ccc(Cl)cc1 0.96%, Cc1nc(Cl)sc1C(=O)NC(C)c1ccc(Cl)cc1 (centres undefined) -0.9%, O=C1CN(C(=O)c2ccc(Cl)nc2)c2ccccc2N1 0.17%, CC(C)(C)c1ccc(NC(=O)CSc2nnc(-c3n[nH]c4ccccc34)o2)cc1 0.07%, Cc1cc(C)c2nc(N3CCCC(C(=O)NCCN4CCOCC4)C3)sc2c1 (centres undefined) -0.73%, Cc1cc(C)c2nc(N3CCCC(C(=O)NCCCN4CCOCC4)C3)sc2c1 (centres undefined) -0.13%, COC(=O)c1ccccc1NC(=S)N(Cc1ccc2c(c1)OCO2)Cc1cc2cc(C)ccc2[nH]c1=O 0.29%, Cc1[nH]c(C(=O)O)c(C)c1C(=O)OC(C)C 0.13%, CC(C(=O)NC(C)(C)C)N1C(=O)c2cccc3cccc(c23)C1=O (centres undefined) -0.58%, NCCNC(=O)c1c(NC(=O)c2ccccc2)sc2c1CCCC2 -0.62%, CN(C)CCNC(=O)c1c(NC(=O)c2ccccc2)sc2c1CCCC2 2.53%, CCc1cccc(NC(=O)C2CCCN2S(=O)(=O)c2cccc3cccnc23)c1 (centres undefined) -0.25%, O=C(NCc1cccs1)c1cc2c(s1)-c1ccccc1OC2 0.12%, Cc1cccc2c1-c1sc(C(=O)NCCCN3CCC(C)CC3)cc1CO2 1.03%, CCCN1CCN(CCCNC(=O)c2cc3c(s2)-c2c(C)cccc2OC3)CC1 -0.21%, Cc1cccc2c1-c1sc(C(=O)NCCCN3CCCC(C)C3)cc1CO2 (centres undefined) -0.27%, CCN1CCN(CCCNC(=O)c2cc3c(s2)-c2ccccc2OC3)CC1 35.2%, O=C(NC1CC1)c1cc2c(s1)-c1ccccc1OC2 1.08%, Cc1cccc2c1-c1sc(C(=O)NCCCN3CCc4ccccc4C3)cc1CO2 -0.65%, O=C(NCCCN1CCOCC1)c1cc2c(s1)-c1ccccc1OC2 0.21%, CC1(C)SC2c3ccccc3C(=O)N2[C@@H]1C(=O)O (some centres undefined) 1.57%, COc1ccc(C2/C=C\CN(C(=O)OCc3ccccc3)CC(=O)N2Cc2ccc(F)cc2)cc1 (centres undefined) -0.53%, O=c1c2ccccc2cnn1Cc1cccc(Br)c1 0%, COc1ccc(-c2noc(N3CCCC(C(=O)Nc4cc(F)ccc4F)C3)n2)cc1 (centres undefined) -0.21%, CCSc1nnc(Nc2ccccc2)s1 0.4%, C/C(=N\NC(=O)c1nn(C)c(C)c1Br)c1ccc(NC(=O)c2ccc(C)s2)cc1 -0.9%, Cc1ccc(S(=O)(=O)NC(C)CCc2ccccc2)cc1 (centres undefined) -1.02%, COc1cc2ccccc2cc1C(=O)NC(=S)Nc1nnn(C)n1 0.33%, Cc1sc(/C=C2\C(=O)ON=C2c2ccccc2)cc1Br 0.35%, CC(C)NC(=O)c1ccc(-c2ccc(Cl)c(C(F)(F)F)c2)o1 -0.86%, CCOC(=O)C1C(c2cccs2)NC(=O)N(C)C1(O)C(F)(F)F (centres undefined) -0.41%, COCCNC(=O)c1onc(CSc2cc(C)cc(C)c2)c1C(=O)NCCOC 0.39%, CCCCNC(=O)c1onc(CSc2cc(C)cc(C)c2)c1C(=O)NCCCC -0.6%, O=C(CC(=O)Nc1ccccc1C(=O)O)NNC(=O)Cc1ccccc1 -0.29%, O=C(CCCl)N1CCN(c2nc(-c3ccccc3)cs2)CC1 1.96%, CN(C)C(=O)N1CCN(c2nc(-c3ccccc3)cs2)CC1 -0.36%, CCCNc1c(NC(=O)c2cccs2)c(=O)oc2ccccc12 -0.26%, Cc1ccc(NC(=O)C(C)N2C(=O)c3ccccc3C2=O)cc1C (centres undefined) 0.2%, CCOC(=O)CN1C(=O)N[C@@H](c2cccc(C(F)(F)F)c2)[C@H](C(C)=O)[C@H]1C -0.43%, CCN(CC)CCC(c1ccc(N(C)C)cc1)c1c(OC)cc(OC)c2c(-c3ccccc3)cc(=O)oc12 (centres undefined) -0.46%, CCN(CC)CCC(c1cc(OC)c(OC)c(OC)c1)c1c(OC)cc(OC)c2c(C)cc(=O)oc12 (centres undefined) -0.13%, CONC(=O)Nc1ccccc1[N+](=O)[O-] 0.1%, CCCC(=O)Nc1c(C(=O)OCC)[nH]c2ccccc12 0%, CCOC(=O)c1[nH]c2ccccc2c1NC(=O)C(C)(C)C 0.96%, Cc1ccc(Sc2c(C)nn(C(=O)c3cccc(S(=O)(=O)N4CCOCC4)c3)c2C)cc1 0.04%, O=C(Nc1ccc(S(=O)(=O)Nc2nccs2)cc1)c1ccc(=O)[nH]c1 -0.06%, CCOc1ccc(NC(=O)c2c(NC(=O)CN3CCCC3)sc3c2CCC3)cc1 -0.99%, CN1CCN(CC(=O)Nc2sc3c(c2C(=O)Nc2ccccc2)CCCC3)CC1 1.23%, CCOC(=O)c1c(N)c2cc([N+](=O)[O-])ccc2n1C 0.7%, COCC(C)n1c(SCc2cc(C(=O)OC)c(C)o2)nc2ccccc2c1=O (centres undefined) -0.56%, CC(=O)c1ccc(N2CCN(c3ccc(S(=O)(=O)NCCCN(C)C)cc3[N+](=O)[O-])CC2)cc1 -2.19%, CC(=O)c1ccc(N2CCN(c3ccc(S(=O)(=O)NCCN(C)C)cc3[N+](=O)[O-])CC2)cc1 -0.21%
